About 83,000 compounds went through this panel and 20% of them were active in at least one assay; those are over-represented in the sample as a whole.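 Cells were grown in 96-well plates and exposed to the test compound at a single concentration for 48 hours; results are reported as percent growth, with values below 10 considered active.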 Values without a mark were called inactive. Calls of active or inactive are those of the source.
What was measured:
Experiment in all cases: NCI-60 one-dose screen, 48 h (100 = growth as untreated, 0 = no growth, -100 = all killed)
Conditions in all cases: 10 µM unless noted
SK-MEL-2 melanoma = test system: SK-MEL-2 melanoma
EKVX NSCLC = test system: EKVX NSCLC
SN12C renal = test system: SN12C renal
UO-31 renal = test system: UO-31 renal
TK-10 renal = test system: TK-10 renal
ACHN renal = test system: ACHN renal
CAKI-1 renal = test system: CAKI-1 renal
A498 renal = test system: A498 renal
CCRF-CEM leukemia = test system: CCRF-CEM leukemia
MOLT-4 leukemia = test system: MOLT-4 leukemia

| Compound | growth (SK-MEL-2 melanoma) | growth (EKVX NSCLC) [%] | growth (SN12C renal) | growth (UO-31 renal) | growth (TK-10 renal) | growth (ACHN renal) | growth (CAKI-1 renal) | growth (A498 renal) | growth (CCRF-CEM leukemia) | growth (MOLT-4 leukemia) |
| --- | --- | --- | --- | --- | --- | --- | --- | --- | --- | --- |
| COc1cccc(Cc2nn3cc(-c4ccccc4)nc3s2)c1 | 95.2% | 94.1 | 96.3% | 74.6% | 95.1% | 96% | 90.8% | 99.5% | 30.2% | 30.1% |
| COc1cc2cc(Oc3ccc(NC(=O)Nc4ccc(Cl)c(C(F)(F)F)c4)cc3)c(C)nc2cc1OCCN1CCOCC1 | 31.4% | 17.2 | 10.1% | 28.2% | 42.8% | 10% | 18.7% | 41.5% | 10.4% | -4.07% (active) |
| COc1ccc(-c2csc(NC(=O)N3CCN(c4cc5c(cc4F)c(=O)c(C(=O)O)cn5C4CC4)CC3)n2)cc1 | -20.4% (active) | 23.1 | 5.86% (active) | 1.86% (active) | 25.5% | 9.82% (active) | 29% | -15% (active) | 7.96% (active) | 3.03% (active) |
| NC1=NC(c2cccc(Br)c2)c2sc3ccc(Cl)cc3c2N1 (stereo not given) | 108% | 85.5 | 93.5% | 62.8% | 123% | 92.9% | 79.5% | 104% | 121% | 92.2% |
| C[C@H]1[C@H]2[C@H]3CC[C@@H]4[C@@]5(C)CC[C@H](O)C(C)(C)[C@@H]5CC[C@@]4(C)[C@]3(C)CC[C@]23CO[C@]1(C)[C@@H](C(=O)/C=C\c1cccnc1)C3 | 87.3% | 101 | 62.7% | 58.7% | 31.9% | 41.6% | 55.6% | 72.9% | 30.8% | 25.2% |
| Cc1cccc2c3c(sc12)C(c1ccc(F)cc1)C(C#N)=C(N)O3 (stereo not given) | 50.1% | 52.6 | 25.2% | 36.7% | 78.8% | 24.8% | -0.939% (active) | 4.47% (active) | 13.8% | 12.5% |
| O=C(/C=C/c1ccc([N+](=O)[O-])o1)NNC(=O)c1cc2ccccc2cc1O | -50.9% (active) | 38.6 | 7.5% (active) | 2.06% (active) | 19.3% | -82% (active) | 22.5% | -51% (active) | 6.58% (active) | 3.05% (active) |
| O=C1c2cccc3cccc(c23)C(=O)N1Nc1nc(NC2CCCCC2)nc(N2CCOCC2)n1 | 109% | 90 | 93.9% | 69.1% | 129% | 89.7% | 76.5% | 127% | 90.1% | 90% |
| CCOC(=O)c1sc2ncc(-c3ccc(OC)cc3)n2c1C | 103% | 94.8 | 92.1% | 79.3% | 156% | -100% (active) | 96.3% | 107% | 94.6% | 94.5% |
| O=C(O)c1cn(C2CC2)c2cc(N3CCN(C(=O)Nc4nc(-c5ccc(Cl)cc5)cs4)CC3)c(F)cc2c1=O | -18.9% (active) | 19.6 | 7.2% (active) | 2.13% (active) | 21.8% | 6.02% (active) | 17.1% | -3.82% (active) | 13.6% | 2.05% (active) |
| C=C1C(=O)O[C@H]2[C@H]1CC/C(COC(=O)NCCOCCOCC(=O)Nc1ccc(OC)c(C(N)=O)c1O)=C\CC[C@@]1(C)O[C@@H]21 | 72.5% | 84.1 | 66% | 74.9% | 45.5% | 40.8% | 82% | 92.5% | -4.37% (active) | 17% |
| N/C(=N\c1nc2ccccc2s1)NC(=O)Nc1cccc2ccccc12 | 38.7% | 40.2 | 44% | 53.4% | 55% | 42.1% | 29.5% | -10.8% (active) | 12.2% | 19.9% |
| CNc1nc2c(s1)C(c1cccc(F)c1)CC(=O)N2 (stereo not given) | 100% | 103 | 95.2% | 84.6% | 105% | 88.4% | 87.6% | 69% | 104% | 103% |
| Cc1cc(-c2cc(C)c(N)cc2C)c(C)cc1N | 90.5% | 115 | 89.9% | 78.7% | 101% | 92.8% | 87.3% | 105% | 89.8% | 100% |
| CCS(=O)(=O)c1ncnc2nc[nH]c12 | 100% | 99.3 | 94.5% | 92.6% | 98.2% | 106% | 99.6% | 92.8% | 93.3% | 103% |
| COc1nc2ccc(C)cc2cc1-c1nc2c(cnn2-c2ccccc2)c(=O)[nH]1 | 60.5% | 85.1 | 98.3% | 69.4% | 109% | 94.3% | 86.9% | 72.7% | 79.4% | 75.2% |
| Cc1ccc2c(-c3cc(-c4ccccc4)nc(N)c3C#N)cc(=O)oc2c1 | 97.1% | 113 | 91.2% | 86.3% | 101% | 99.3% | 100% | 63.6% | 105% | 94.5% |
| COc1ccc(-c2cc(-c3cc(OC)c(OC)c(OC)c3)nc(N3CCOCC3)c2C#N)cc1 | 76.1% | 64.9 | 81% | 63.7% | 100% | 68.3% | -22.7% (active) | 76.7% | 89.9% | 56.7% |
| O=C(CCN1C(=O)/C(=C/c2ccc(O)cc2)SC1=S)Nc1ccccc1 | 111% | 100 | 87.6% | 67% | 102% | 92% | 97.1% | 97.8% | 72.2% | 85.5% |
| COc1ccc(-c2nn(C(=O)c3cc(OC)c(OC)c(OC)c3)c3cc(N)ccc23)cc1 | 55.8% | 30.8 | 22.9% | 23.7% | 60.8% | 11.4% | 46.2% | -8.28% (active) | 17% | 13.7% |
| COc1ccc(/C=N/Nc2cc(=O)[nH]c3ccc(Cl)cc23)cc1 | 48.8% | 63.8 | 62.3% | 94.7% | 12.5% | 72.7% | 86.2% | 80.7% | 38.2% | 30.4% |
| O=C1CN(CCN2CC(=O)N(Cc3ccccc3)C(=O)C2)CC(=O)N1Cc1ccccc1 | 106% | 99.2 | 98.6% | 76.3% | 111% | 106% | 92.8% | 89.7% | 94.3% | 92.3% |
| CC(=O)Oc1ccccc1C(=O)N=C1[Se]CCCN1C(=O)c1ccccc1OC(C)=O | 91.4% | 75.7 | -15.2% (active) | -55.8% (active) | 6.56% (active) | 20.8% | 52.5% | 68.6% | 22.1% | 9.25% (active) |
| CNc1ccc(Nc2cccc(C)c2)c2c1C(=O)c1ccccc1C2=O | 60% | 164 | 80.4% | 58.3% | 100% | 78.1% | 131% | 89.2% | 102% | 85.1% |
| COc1cc(Nc2cn[nH]c2-c2ccc(Cl)cc2)cc(OC)c1OC | 32.4% | 62.7 | 52.5% | 32.3% | 67% | 71.1% | 59.9% | 43.3% | 24.3% | 19.7% |
